According to PubChem BioAssay AID602250 (The Scripps Research Institute Molecular Screening Center, 2012):
The whole screen tested about 360,000 compounds, of which about 2,200 (0.61%) were called active.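 How the source made its calls: active means inhibition above a per-plate cutoff, the plate's mean sample inhibition plus 3 SD (cut at about 24% in these data); inactive means the rest.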 Shown is part of a subset that was picked to be rich in actives.

Test: nonselective inhibitors of ATP calcium response in CHO-K1, primary screen, counter-screen for M1 antagonist project, cell-based, Fluo-8 calcium fluorescence, full deck, 1536-well (AID 602250);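 further: 0% = DMSO plus EC80 ATP and 100% = DMSO alone without ATP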
Details: CHO-K1 parental, ATP-induced calcium, Fluo-8 fluorescence; at 3 µM; active compounds read high
In the case of `CCC(=O)OC(Cc1ccccc1)(c1ccccc1)C(C)CN(C)C` (stereo not given), the inhibition is reported as 25.3% (active).
For `CN(C)CC1Oc2ccccc2OC1(O)c1ccccc1` (stereo not given), the inhibition was -2.02% (inactive).
In the case of `CN1CCN(Cc2ccc(OC(F)(F)F)cc2)CC1`, the inhibition is reported as -3.91% (inactive).
For `CN(C)S(=O)(=O)c1cc(C(=O)N2CCC(C(=O)O)(c3ccccc3)CC2)ccc1Cl`, the inhibition was -5.53% (inactive).
For `OC1/C(=C/c2ccc(C(F)(F)F)cc2)N2CCC1CC2` (stereo not given), the inhibition was -10.6% (inactive).
